Measurements: article PMC5540273 (PLoS ONE, 2017)
Like-named read-outs stand apart in the source and are kept apart here.

Experiments:
SgK110 = settings: concentration: 1 μM, replicates: in singlicate; n = 1
TAK1 = test system: T1, TAK1; settings: concentration: 1 μM, replicates: in singlicate; n = 1
T1 construct: gene MAP3K7

TAOK1 = settings: concentration: 1 μM, replicates: in singlicate; n = 1
TAOK2 = settings: concentration: 1 μM, replicates: in singlicate; n = 1
TAOK3 = settings: concentration: 1 μM, replicates: in singlicate; n = 1
TBK1 = settings: concentration: 1 μM, replicates: in singlicate; n = 1
TEC = settings: concentration: 1 μM, replicates: in singlicate; n = 1
TESK1 = settings: concentration: 1 μM, replicates: in singlicate; n = 1
TGFBR1 = settings: n = 1
TGFBR2 = settings: concentration: 1 μM, replicates: in singlicate; n = 1
TIE1 = settings: concentration: 1 μM, replicates: in singlicate; n = 1
TIE2 = test system: T2, TIE2; settings: concentration: 1 μM, replicates: in singlicate; n = 1
T2 construct: gene TEK

TLK1 = settings: concentration: 1 μM, replicates: in singlicate; n = 1
TLK2 = settings: concentration: 1 μM, replicates: in singlicate; n = 1
TNIK = settings: concentration: 1 μM, replicates: in singlicate; n = 1
TNK1 = settings: concentration: 1 μM, replicates: in singlicate; n = 1
TNK2 = settings: concentration: 1 μM, replicates: in singlicate; n = 1
TNNI3K = settings: concentration: 1 μM, replicates: in singlicate; n = 1
TRKA = test system: T3, TRKA; settings: concentration: 1 μM, replicates: in singlicate; n = 1
T3 construct: gene NTRK1

TRKB = settings: concentration: 1 μM, replicates: in singlicate; n = 1
[1] = concentration: 1 μM, replicates: in singlicate
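Note: KINOMEscan kinase panel screen.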

Compound: Nc1nc(-c2ccc3c(N)n[nH]c3c2)cc(N2CCCCC2)n1 [GSK2228768]
- %Inh (SgK110): 0%
- %Inh (TAK1): 0%
- %Inh (TAOK1): 0%
- %Inh (TAOK2): 0%
- %Inh (TAOK3): 0%
- %Inh (TBK1): 23%
- %Inh (TEC): 2%
- %Inh (TESK1): 0%
- %Inh (TGFBR1; [1]): 0%
- %Inh (TGFBR2): 0%
- %Inh (TIE1): 6%
- %Inh (TIE2): 0%
- %Inh (TLK1): 0%
- %Inh (TLK2): 0%
- %Inh (TNIK): 0%
- %Inh (TNK1): 0%
- %Inh (TNK2): 13%
- %Inh (TNNI3K): 0%
- %Inh (TRKA): 0%
- %Inh (TRKB): 0%

Compound: O=c1cc(N2CCOCC2)nc2n(Cc3cccc(Cl)c3)ccn12 [GSK2296823]
- %Inh (SgK110): 0%
- %Inh (TAK1): 0%
- %Inh (TAOK1): 0%
- %Inh (TAOK2): 0%
- %Inh (TAOK3): 0%
- %Inh (TBK1): 38%
- %Inh (TEC): 1%
- %Inh (TESK1): 0%
- %Inh (TGFBR1; [1]): 0%
- %Inh (TGFBR2): 0%
- %Inh (TIE1): 16%
- %Inh (TIE2): 0%
- %Inh (TLK1): 0%
- %Inh (TLK2): 0%
- %Inh (TNIK): 0%
- %Inh (TNK1): 0%
- %Inh (TNK2): 28%
- %Inh (TNNI3K): 1%
- %Inh (TRKA): 0%
- %Inh (TRKB): 0%

Compound: Cn1ccc2ncnc(Oc3ccc(NC(=O)Nc4cccnc4)c(Cl)c3)c21
- %Inh (SgK110): 49%
- %Inh (TAK1): 12%
- %Inh (TAOK1): 0%
- %Inh (TAOK2): 0%
- %Inh (TAOK3): 0%
- %Inh (TBK1): 5%
- %Inh (TEC): 6%
- %Inh (TESK1): 0%
- %Inh (TGFBR1; [1]): 0%
- %Inh (TGFBR2): 0%
- %Inh (TIE1): 18%
- %Inh (TIE2): 0%
- %Inh (TLK1): 13%
- %Inh (TLK2): 0%
- %Inh (TNIK): 1%
- %Inh (TNK1): 0%
- %Inh (TNK2): 0%
- %Inh (TNNI3K): 0%
- %Inh (TRKA): 0%
- %Inh (TRKB): 0%

Compound: CCC(CC)(CC)n1cnc2c(N)ncnc21 [SKF-97620]
- %Inh (SgK110): 8%
- %Inh (TAK1): 6%
- %Inh (TAOK1): 48%
- %Inh (TAOK2): 2%
- %Inh (TAOK3): 22%
- %Inh (TBK1): 15%
- %Inh (TEC): 35%
- %Inh (TESK1): 0%
- %Inh (TGFBR1; [1]): 52%
- %Inh (TGFBR2): 0%
- %Inh (TIE1): 21%
- %Inh (TIE2): 8%
- %Inh (TLK1): 27%
- %Inh (TLK2): 2%
- %Inh (TNIK): 100%
- %Inh (TNK1): 6%
- %Inh (TNK2): 0%
- %Inh (TNNI3K): 0%
- %Inh (TRKA): 41%
- %Inh (TRKB): 26%

Compound: CNc1nccc(-c2c(-c3ccc(F)cc3)ncn2C2CCN(C)CC2)n1 [SB-222903]
- %Inh (SgK110): 36%
- %Inh (TAK1): 0%
- %Inh (TAOK1): 0%
- %Inh (TAOK2): 7%
- %Inh (TAOK3): 0%
- %Inh (TBK1): 1%
- %Inh (TEC): 10%
- %Inh (TESK1): 3%
- %Inh (TGFBR1; [1]): 24%
- %Inh (TGFBR2): 0%
- %Inh (TIE1): 0%
- %Inh (TIE2): 0%
- %Inh (TLK1): 0%
- %Inh (TLK2): 0%
- %Inh (TNIK): 21%
- %Inh (TNK1): 25%
- %Inh (TNK2): 0%
- %Inh (TNNI3K): 0%
- %Inh (TRKA): 20%
- %Inh (TRKB): 0%

Compound: Cl.c1ccc(Cn2ccc3cc(Nc4ncnc5ccccc45)ccc32)cc1 [GW275568]
- %Inh (SgK110): 0%
- %Inh (TAK1): 6%
- %Inh (TAOK1): 0%
- %Inh (TAOK2): 23%
- %Inh (TAOK3): 0%
- %Inh (TBK1): 39%
- %Inh (TEC): 4%
- %Inh (TESK1): 9%
- %Inh (TGFBR1; [1]): 29%
- %Inh (TGFBR2): 0%
- %Inh (TIE1): 0%
- %Inh (TIE2): 0%
- %Inh (TLK1): 19%
- %Inh (TLK2): 0%
- %Inh (TNIK): 0%
- %Inh (TNK1): 0%
- %Inh (TNK2): 12%
- %Inh (TNNI3K): 18%
- %Inh (TRKA): 5%
- %Inh (TRKB): 0%

Compound: Fc1cccc(COc2ccc(Nc3ncnc4nn5ccccc5c34)cc2Cl)c1 [GW689066]
- %Inh (SgK110): 0%
- %Inh (TAK1): 0%
- %Inh (TAOK1): 0%
- %Inh (TAOK2): 0%
- %Inh (TAOK3): 0%
- %Inh (TBK1): 0%
- %Inh (TEC): 0%
- %Inh (TESK1): 14%
- %Inh (TGFBR1; [1]): 0%
- %Inh (TGFBR2): 0%
- %Inh (TIE1): 0%
- %Inh (TIE2): 0%
- %Inh (TLK1): 0%
- %Inh (TLK2): 0%
- %Inh (TNIK): 0%
- %Inh (TNK1): 0%
- %Inh (TNK2): 10%
- %Inh (TNNI3K): 0%
- %Inh (TRKA): 0%
- %Inh (TRKB): 22%

Compound: CCCc1ccc(S(=O)(=O)NC2CCN(c3ccnc(Nc4ccc(OC)cc4)n3)C2)cc1 (centres unmarked) [GSK1379737]
- %Inh (SgK110): 0%
- %Inh (TAK1): 0%
- %Inh (TAOK1): 0%
- %Inh (TAOK2): 0%
- %Inh (TAOK3): 0%
- %Inh (TBK1): 0%
- %Inh (TEC): 0%
- %Inh (TESK1): 36%
- %Inh (TGFBR1; [1]): 28%
- %Inh (TGFBR2): 0%
- %Inh (TIE1): 34%
- %Inh (TIE2): 0%
- %Inh (TLK1): 0%
- %Inh (TLK2): 0%
- %Inh (TNIK): 0%
- %Inh (TNK1): 0%
- %Inh (TNK2): 11%
- %Inh (TNNI3K): 6%
- %Inh (TRKA): 0%
- %Inh (TRKB): 23%

Compound: Cc1cc(N2CCC(NS(=O)(=O)c3ccc(F)cc3)CC2)nc(Nc2cccc(C#N)c2)n1.O=C(O)C(F)(F)F [GSK1653537]
- %Inh (SgK110): 6%
- %Inh (TAK1): 0%
- %Inh (TAOK1): 0%
- %Inh (TAOK2): 0%
- %Inh (TAOK3): 0%
- %Inh (TBK1): 1%
- %Inh (TEC): 0%
- %Inh (TESK1): 9%
- %Inh (TGFBR1; [1]): 0%
- %Inh (TGFBR2): 11%
- %Inh (TIE1): 3%
- %Inh (TIE2): 0%
- %Inh (TLK1): 5%
- %Inh (TLK2): 0%
- %Inh (TNIK): 0%
- %Inh (TNK1): 0%
- %Inh (TNK2): 11%
- %Inh (TNNI3K): 0%
- %Inh (TRKA): 0%
- %Inh (TRKB): 0%

Compound: FC(F)(F)c1ccc(-c2cc(-c3c[nH]nc3-c3ccccn3)ccn2)cc1 [GW599550]
- %Inh (SgK110): 0%
- %Inh (TAK1): 28%
- %Inh (TAOK1): 0%
- %Inh (TAOK2): 0%
- %Inh (TAOK3): 0%
- %Inh (TBK1): 18%
- %Inh (TEC): 0%
- %Inh (TESK1): 17%
- %Inh (TGFBR1; 1 µM): 88%
- %Inh (TGFBR2): 77%
- %Inh (TIE1): 4%
- %Inh (TIE2): 0%
- %Inh (TLK1): 11%
- %Inh (TLK2): 11%
- %Inh (TNIK): 78%
- %Inh (TNK1): 0%
- %Inh (TNK2): 16%
- %Inh (TNNI3K): 0%
- %Inh (TRKA): 0%
- %Inh (TRKB): 0%
